This passage reports 5-HT1 results from paper PMC8159961, “Exploring protein hotspots by optimized fragment pharmacophores” (Nature Communications, 2021).

Values without a mark were called inactive. The rule behind the calls is not given here.

Chain of 5-HT1A receptor (P08908 whole entry, looked up): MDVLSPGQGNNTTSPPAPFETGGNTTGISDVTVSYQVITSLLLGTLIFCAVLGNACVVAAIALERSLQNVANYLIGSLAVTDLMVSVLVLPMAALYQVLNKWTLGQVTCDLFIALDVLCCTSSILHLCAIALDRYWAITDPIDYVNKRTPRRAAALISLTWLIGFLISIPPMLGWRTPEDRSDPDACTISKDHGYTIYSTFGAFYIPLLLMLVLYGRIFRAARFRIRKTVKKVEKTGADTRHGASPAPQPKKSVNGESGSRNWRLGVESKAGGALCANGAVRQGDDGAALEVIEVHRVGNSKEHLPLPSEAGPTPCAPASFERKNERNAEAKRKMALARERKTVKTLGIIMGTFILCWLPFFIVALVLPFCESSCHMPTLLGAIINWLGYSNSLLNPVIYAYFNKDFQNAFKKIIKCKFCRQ

In this test the target is 5-HT1A receptor (human, UniProt P08908). Kind of test: primary screen, binary call; higher = more effect of the substance. Details: hit call from the mean of at least two separate experiments. The conditions noted are these: 10 µM. The method, then:
GPCR radioligand binding assays were performed in HEK293 cells with stable expression of human 5-HT1A, 5-HT6, and 5-HT7b receptors (prepared with the use of Lipofectamine 2000). Non-specific binding was defined with 10 µM of 5-HT in 5-HT1AR and 5-HT7R binding experiments, whereas 10 µM of mianserin was used in 5-HT6R assays, respectively. Each compound was tested at 10 µM concentration. Results were expressed as means of at least two separate experiments.
`CCCN1C(=O)CC(=O)NC1=S`: the 5-HT1 was 0.

Consider `c1ccc(-c2ccncc2)cc1`, for which the 5-HT1 was 0.

For `COc1ccccc1CC1CCNCC1.Cl`, the 5-HT1 was 1 (active).

Consider `O=C(c1ccncc1)N1CCNCC1`, for which the 5-HT1 is 0.

With `Oc1cnc(-c2ccccc2)nc1`, the 5-HT1 was 0.

In the case of `O=C1CC(CSc2ccc(Cl)cc2)=NN1`, the 5-HT1 was 0.

Regarding `COc1ccc(CN2CCNCC2)cc1F`, the 5-HT1 was 0.

`O=C(O)c1ccc(CN2CCOCC2)cc1`: the 5-HT1 was 0.

For the compound `O=C(NC1CC1)c1ccccc1O`, the 5-HT1 is 0.

In the case of `Cc1ccc(CCNc2ccccc2)cn1`, the 5-HT1 is 0.

On to `O=C(c1ccccc1F)N1CCNCC1`, for which the 5-HT1 is 0.

As to `C1=C[C@H]2O[C@@H]1c1ccccc12`, the 5-HT1 was 0.

As for `Cc1cc(N)no1`, the 5-HT1 was 0.

On to `O=C(O)CC1CCC(=O)N1` (stereo not shown), for which the 5-HT1 was 0.

On to `O=C1CCC(=O)N(c2ccccc2)N1`, for which the 5-HT1 is 0.

As to `CS(=O)(=O)c1ccc(OC(F)(F)F)cc1`, the 5-HT1 is 0.

`Cn1c(CO)nc2ccccc21`: the 5-HT1 was 0.

Turning to `O=C1CSC(Nc2ccc(F)cc2)=N1`, the 5-HT1 was 0.

For `N#CCCN1CCc2ccccc21`, the 5-HT1 is 0.

On to `CS(=O)(=O)c1ccc(N2CCNCC2)cc1`, for which the 5-HT1 was 0.

Turning to `O=C(O)C1CCCN(C(=O)N2CCCC2)C1` (stereo not shown), the 5-HT1 was 0.

In the case of `COc1ccccc1N1CCNCC1`, the 5-HT1 was 1 (active).

As for `Cc1ccc(-c2ccc(O)cc2)cc1`, the 5-HT1 is 0.

Turning to `O=c1[nH]c2c(s1)CCC2`, the 5-HT1 was 0.

As to `CCc1ccc(NC2=NCCCS2)cc1`, the 5-HT1 was 0.

On to `Oc1ccc(-n2cncn2)cc1`, for which the 5-HT1 was 0.

For the compound `Cc1ccc(C)n1Cc1ccccc1Cl`, the 5-HT1 is 0.

Consider `CC(=O)c1ccc2c(c1)CCCN2`, for which the 5-HT1 was 0.

As for `O=C1CCN(c2ccncc2)CC1`, the 5-HT1 is 0.

Turning to `O=C(CN1CCNCC1)c1ccccc1`, the 5-HT1 was 0.

For `Brc1ccc(-c2ccon2)cc1`, the 5-HT1 was 0.

For `CCN(CC)c1cccc(C)c1`, the 5-HT1 is 0.

Take `O=C1CNCCN1c1ccccc1`: the 5-HT1 is 0.

On to `O=C(Nc1ccccc1)C1CC1`, for which the 5-HT1 is 0.

For the compound `Cn1c(N)nc2ccccc21`, the 5-HT1 was 0.

`c1ccc2oc(C3CCCNC3)nc2c1` (stereo not shown): the 5-HT1 was 1 (active).

Consider `CC(=O)c1ccc2c(c1)CNCC2`, for which the 5-HT1 was 0.

Regarding `FC1(F)CNCC(F)(F)O1`, the 5-HT1 was 0.

For the compound `CC(=O)c1sc(-c2ccc(O)cc2)nc1C`, the 5-HT1 is 0.

Take `NC(c1ccccc1)c1ccccc1`: the 5-HT1 was 0.
